From PubChem BioAssay
IL-1B inflam inh: blocks inflammasome-driven IL-1 beta release | THP-1 LPS/ATP IL-1B secretion, AlphaLISA, 16 h; stronger effect = lower value | activity change, % at 57.5 µM | 360,000 compounds, 4.7% hits; in the data active = activity change below about -50%; inconclusive = mostly about -30% to -49%
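Secreted IL-1B measured by AlphaLISA bead assay after 16 h compound exposure of THP-1 cells; compounds (final up to 57.5 uM) added 1 h before LPS (250 ng/mL) and ATP (1.25 mM) stimulation; lower signal means less secretion.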
ELG1 DNA repair: blocks ELG1-dependent DNA repair in HEK293T cells | HEK293T ELG1-luciferase reporter, luminescence, 16 h; DNA damage induced by 5-fluorouridine | Potency, µM (doses to about 46.1 µM), usual class: inhibitors | 330,000 compounds, 2.3% hits; note: nearly all actives have a fitted effect of over 55% in size
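Step one: seed 2,000 cells per well. Step two: pin-transfer compound or DMSO alongside 5-fluorouridine. Step three: incubate 16 hr, 37 °C, 5% CO2. Step four: add ONE-Glo, wait 30 min, read luminescence.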
RORgamma inh: ROR gamma (mouse) transcription inhibition; P51450; Drosophila S2 Gal4-RORgamma UAS-luciferase reporter, 20 h; Potency, µM (titrated, usually from 53.6 µM), usual class: inhibitors; 310,000 compounds, 5.4% hits; note: nearly all actives have a fitted effect of over 60% in size
Target sequence (P51450 whole entry, looked up, the tested form may be a part): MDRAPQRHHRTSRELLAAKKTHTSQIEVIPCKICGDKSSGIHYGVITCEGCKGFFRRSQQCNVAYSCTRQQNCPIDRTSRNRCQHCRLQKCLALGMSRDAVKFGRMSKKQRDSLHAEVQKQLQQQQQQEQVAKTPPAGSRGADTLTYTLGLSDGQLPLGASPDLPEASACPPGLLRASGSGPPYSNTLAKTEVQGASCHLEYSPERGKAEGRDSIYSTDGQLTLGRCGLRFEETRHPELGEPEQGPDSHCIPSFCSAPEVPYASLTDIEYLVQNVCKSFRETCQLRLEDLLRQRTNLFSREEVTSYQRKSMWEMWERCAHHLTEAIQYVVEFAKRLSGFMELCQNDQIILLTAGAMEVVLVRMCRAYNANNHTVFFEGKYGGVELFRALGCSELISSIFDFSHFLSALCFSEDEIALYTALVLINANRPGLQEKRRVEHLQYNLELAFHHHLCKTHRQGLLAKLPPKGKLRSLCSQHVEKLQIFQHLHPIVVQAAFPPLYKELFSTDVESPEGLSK
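Schneider cells (Drosophila), stable Gal4 DBD–ROR gamma + UAS-luc; 1 hr cmpd preincubation; Cu2+ induction 700 uM final; 20 hr ambient; luminescence.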
TDP1 cell noCPT: qHTS for Inhibitors of human tyrosyl-DNA phosphodiesterase 1 (TDP1): qHTS in cells in absence of CPT. DT40 Tdp1-/- hTDP1 cells, no CPT, ATP luminescence, 48 h. Potency, µM (doses to about 46.2 µM), hits mostly inhibitors. 420,000 compounds, 15% hits. AID 686978, 2013; note: nearly all actives have a fitted effect of over 55% in size
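Seeded 400 DT40-hTDP1 cells/well (vehicle DMSO, no 20 nM CPT); pinned compounds; ≥48 hr at 37 °C; CellTiter-Glo luminescence as viability measure.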
TDP1 cell CPT: DT40-hTDP1 cell growth loss with CPT; Potency, µM (series often up to 46.2 µM), usual class: inhibitors; 420,000 compounds, 12% hits; AID 686979; chicken DT40 Tdp1-/-;hTDP1 cells + 20 nM CPT, ATP luminescence, 48 h; note: nearly all actives have a fitted effect of over 55% in size
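Chicken DT40 Tdp1-/- cells stably complemented with human TDP1 were seeded at 400 cells/well in medium containing 20 nM camptothecin, exposed to pin-transferred compounds, and grown at 37 °C for at least 48 hr. Viability was read as ATP luminescence.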
Gal4-VP16 FLuc: inhibits Gal4-VP16 luciferase reporter, ROR gamma counter-screen. Drosophila S2 Gal4-VP16 UAS-luciferase, luminescence, 20 h. Potency, µM (highest dose often 53.6 µM), usual class: inhibitors. 310,000 compounds, 3.5% hits. AID 2546;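 note: Gal4-VP16 expression switched on by copper sulfate through the metallothionein promoter; nearly all actives have a fitted effect of over 50% in size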
Hits are given with their value; [ ] = dose if it differs, or a comment. An excerpt weighted towards active compounds, which were near 21% of everything screened. Unless noted, calls come from the whole dose curve; as a rule, active = well fitted curve in the direction sought with a large enough effect; inconclusive = small, poorly fitted or top-dose-only effect, or another doubt; inactive = no such curve, though single readings can be large; an effect the other way counts as inactive or inconclusive.

`C[C@]12CC[C@@H]3c4ccc(O)cc4CC[C@H]3[C@@H]1CC[C@@H]2OP(=O)(O)O` gave TDP1 cell noCPT inactive and TDP1 cell CPT inactive.
Screening C=CCC(O)(C#Cc1ccccc1)c1ccccc1 (configuration not stated) returned RORgamma inh inactive and Gal4-VP16 FLuc inactive.
`O=C(COC(=O)CCc1nc2ccccc2n1-c1ccccc1)Nc1ccc(N2CCCCC2)cc1` gave IL-1B inflam inh inactive, ELG1 DNA repair inactive, RORgamma inh inconclusive, TDP1 cell noCPT inactive, TDP1 cell CPT inactive and Gal4-VP16 FLuc 6.3µM.
Cc1cnc(NC(=O)CC(C)c2ccccc2)s1 (configuration not stated) was read as IL-1B inflam inh inactive, ELG1 DNA repair inconclusive, RORgamma inh inconclusive, TDP1 cell noCPT 5.2µM, TDP1 cell CPT 6.5µM and Gal4-VP16 FLuc inactive.
`Cc1ccc(N2C(=O)N(c3ccc(C)cc3)C3CS(=O)(=O)CC32)cc1` (configuration not stated) gave IL-1B inflam inh inactive, ELG1 DNA repair inactive, RORgamma inh inactive, TDP1 cell noCPT inactive, TDP1 cell CPT inactive and Gal4-VP16 FLuc inactive[10 µM].
`COc1ccc2c(c1)c(CC(=O)NCc1cc([N+](=O)[O-])ccc1O)c(C)n2C(=O)c1ccc(Cl)cc1` gave IL-1B inflam inh inactive, ELG1 DNA repair inconclusive, RORgamma inh inconclusive, TDP1 cell noCPT inconclusive, TDP1 cell CPT inactive and Gal4-VP16 FLuc inconclusive.
Screening COc1ccc(S(=O)(=O)NCC(c2ccco2)N2CCOCC2)cc1C (configuration not stated) returned TDP1 cell noCPT inactive and TDP1 cell CPT inactive.
Cc1cccc(-n2c(C)cc(/C=N/NC(=O)c3cccc([N+](=O)[O-])c3C)c2C)c1 was read as IL-1B inflam inh inactive, ELG1 DNA repair inactive, RORgamma inh 7.94µM, TDP1 cell noCPT inconclusive, TDP1 cell CPT inconclusive and Gal4-VP16 FLuc inconclusive.
`CCC1CCCCN1C(=O)CSc1nnc(-c2c[nH]c3ccccc23)o1` (configuration not stated) gave IL-1B inflam inh inactive, ELG1 DNA repair inconclusive, RORgamma inh inactive, TDP1 cell noCPT inconclusive, TDP1 cell CPT 21µM and Gal4-VP16 FLuc inactive.
CCOC(=O)N1CCN(c2nc(-c3ccc(F)cc3)cs2)CC1 was read as IL-1B inflam inh inactive, ELG1 DNA repair inactive, RORgamma inh inconclusive, TDP1 cell noCPT inconclusive, TDP1 cell CPT inactive and Gal4-VP16 FLuc inactive.
For COC(=O)c1ccccc1NC(=O)Nc1ccc(C(=O)N2CCCC2)cc1 the results were IL-1B inflam inh inactive, ELG1 DNA repair inactive, RORgamma inh inactive, TDP1 cell noCPT inactive, TDP1 cell CPT inactive and Gal4-VP16 FLuc inactive.
For Cc1[nH]n(C(N)=S)c(=O)c1N=Nc1cccc(Cl)c1 the results were IL-1B inflam inh inactive, ELG1 DNA repair inconclusive, RORgamma inh 0.282µM, TDP1 cell noCPT inconclusive, TDP1 cell CPT inconclusive and Gal4-VP16 FLuc 1.58µM.
For COc1ccccc1Cc1c(-c2cccc(Cl)c2)nc2ccc(Br)cn12 the results were IL-1B inflam inh inactive, TDP1 cell noCPT 21µM and TDP1 cell CPT 23µM.
For O=C1C(=O)N(CCN2CCOCC2)C(c2ccc([N+](=O)[O-])cc2)/C1=C(/O)c1ccc2c(c1)OCO2 (configuration not stated) the results were IL-1B inflam inh inactive, ELG1 DNA repair inconclusive, RORgamma inh 7.94µM, TDP1 cell noCPT inactive, TDP1 cell CPT inactive and Gal4-VP16 FLuc 11.2µM.
`Cc1c(C(=O)NCc2cccs2)sc(=O)n1Cc1ccc(S(=O)(=O)N(C)C)cc1` gave IL-1B inflam inh inactive, TDP1 cell noCPT 23µM and TDP1 cell CPT inconclusive.
N#CCC(=O)N/N=C\c1ccc(OC/C=C/c2ccccc2)cc1 was read as IL-1B inflam inh inactive, ELG1 DNA repair inconclusive, RORgamma inh inactive, TDP1 cell noCPT inactive, TDP1 cell CPT inactive and Gal4-VP16 FLuc inactive.
CCN(c1ccccc1)S(=O)(=O)c1ccc(Cl)c(NC(=O)CNC(C)c2ccccc2)c1 (configuration not stated) was read as IL-1B inflam inh inactive, ELG1 DNA repair 15µM, TDP1 cell noCPT inconclusive and TDP1 cell CPT 21µM.
`COc1ccc(C2Nc3ccccc3C(=O)N2c2ccc(F)cc2)cc1COc1ccc(NC(C)=O)cc1` (configuration not stated) gave TDP1 cell noCPT 25µM and TDP1 cell CPT inconclusive.
Screening CCOc1ccc(NC(=S)Nc2cc(C)[nH]n2)cc1 returned IL-1B inflam inh inactive, ELG1 DNA repair inactive, RORgamma inh 3.2µM, TDP1 cell noCPT inactive, TDP1 cell CPT inactive and Gal4-VP16 FLuc 7.1µM.
For CC(C)c1nc2c(s1)CCc1onc(-c3cccc([N+](=O)[O-])c3)c1-2 the results were IL-1B inflam inh inactive, ELG1 DNA repair inactive, TDP1 cell noCPT 23µM and TDP1 cell CPT inconclusive.
Screening COc1cccc(OCc2ccc(Cn3nc(NC(=O)NCCc4ccc(OC)c(OC)c4)c4ccccc43)cc2)c1 returned IL-1B inflam inh inactive, TDP1 cell noCPT inconclusive and TDP1 cell CPT inactive.
`Nc1ccc(-c2cc3ccccc3[nH]2)cc1` gave TDP1 cell noCPT inactive and TDP1 cell CPT inactive.
`COc1ccc(C)cc1NC(=O)Cn1c(=O)oc2cc(S(=O)(=O)N3CCCCC3)ccc21` gave TDP1 cell noCPT 15µM and TDP1 cell CPT inconclusive.
Screening CCC1CCCCN1CCCNC(=O)c1ccc2c(c1)sc1nc(-c3ccc(F)cc3)cn12 (configuration not stated) returned TDP1 cell noCPT 2.6µM and TDP1 cell CPT 4.1µM.
Screening COc1cc(C(=S)N2CCN(c3ccccc3Cl)CC2)cc(O)c1O returned IL-1B inflam inh inactive, ELG1 DNA repair inactive, RORgamma inh inconclusive, TDP1 cell noCPT 23.1µM, TDP1 cell CPT inconclusive and Gal4-VP16 FLuc inactive.
COc1ccc(Nc2nnc(-c3ccc(C)c(S(=O)(=O)N4CCOCC4)c3)c3ccccc23)cc1 was read as TDP1 cell noCPT 7.3µM and TDP1 cell CPT 15µM.
Screening CC(C(=O)Nc1ccc(N2CCOCC2)cc1)N1C(=O)c2ccccc2C1=O (configuration not stated) returned IL-1B inflam inh inactive, ELG1 DNA repair inactive, RORgamma inh inactive, TDP1 cell noCPT inactive, TDP1 cell CPT inactive and Gal4-VP16 FLuc inactive.
COc1ccc(C2SCC(=O)N2CCc2ccc(OC)c(OC)c2)cc1 (configuration not stated) was read as IL-1B inflam inh inactive, ELG1 DNA repair 18.3µM, RORgamma inh inconclusive, TDP1 cell noCPT 5.17µM, TDP1 cell CPT 7.31µM and Gal4-VP16 FLuc 2.82µM.
For Cc1c(C(=O)c2ccc(F)cc2F)c2ccccn2c1CCC#N the results were IL-1B inflam inh inactive, ELG1 DNA repair inactive, RORgamma inh inactive, TDP1 cell noCPT inactive, TDP1 cell CPT inactive and Gal4-VP16 FLuc inactive.
CNC(=S)Nc1cccc(C(=O)OC)c1 was read as ELG1 DNA repair inconclusive, RORgamma inh inconclusive, TDP1 cell noCPT inactive, TDP1 cell CPT inactive and Gal4-VP16 FLuc inactive.
CC(C)(C)C(=O)NC(=S)NCCc1ccccc1 was read as IL-1B inflam inh inconclusive, ELG1 DNA repair inconclusive, RORgamma inh 8.9µM, TDP1 cell noCPT inactive, TDP1 cell CPT inactive and Gal4-VP16 FLuc inconclusive.
CN1CCN(c2ncc3nc(-c4ccc(F)cc4)c(=O)n(C4CC4)c3n2)CC1 was read as RORgamma inh inactive, TDP1 cell noCPT inconclusive, TDP1 cell CPT inconclusive and Gal4-VP16 FLuc inactive.
Screening Cc1[nH]n(S(=O)(=O)c2ccccc2)c(=O)c1N=Nc1cccc(Cl)c1 returned IL-1B inflam inh inactive, ELG1 DNA repair inactive, RORgamma inh inconclusive, TDP1 cell noCPT inactive, TDP1 cell CPT inactive and Gal4-VP16 FLuc inconclusive.
